{
  "source": "PubChem BioAssay AID2314",
  "about": "(National Center for Advancing Translational Sciences (NCATS), 2010)",
  "note": "Hit rate of the full screen: of about 300,000 compounds, about 37,000 (12%) were called active. The list comes from a sample in which actives are over-represented; it also holds similar structures and randomly drawn compounds. A number with no mark means an inactive call. No stated cut-off is given here; in the data, active means max response mostly above about 13% (no sharp cut-off); inactive means mostly below about 14%.",
  "data": [
    {"assay": "Cycloheximide Counterscreen for Small Molecule Inhibitors of Shiga Toxin; further: read at 38.3 µM for the half of the compounds with a filed dose; 0% is about no effect", "conditions": "cell reporter, cycloheximide protein synthesis inhibition counterscreen; hits give high values", "values": [
      {"smiles": "COc1ccccc1NC(=O)c1ccc2nc(N3C(=O)CCC3=O)sc2c1", "max response": "7.91%"},
      {"smiles": "Cn1c(SCC(=O)NC2CCCCC2)nnc1-c1cc2ccccc2o1", "max response": "10.2%"},
      {"smiles": "COC(=O)c1ccc(CSc2ccccc2C)o1", "max response": "-1.75%"},
      {"smiles": "O=C(OCC(O)C(O)COC(=O)c1ccccc1)c1ccccc1", "note": "(stereo not drawn)", "max response": "-1.94%"},
      {"smiles": "OC(c1nnc(-c2ccccc2)o1)c1cccs1", "note": "(stereo not drawn)", "max response": "76.9% (active)"},
      {"smiles": "Cc1ccc(-c2noc(-c3ccccc3C(=O)NCC3CCCO3)n2)cc1", "note": "(stereo not drawn)", "max response": "27.2% (active)"},
      {"smiles": "COc1ccc(-c2csc(NC(=O)COC(=O)Cc3ccc(Cl)cc3Cl)n2)cc1", "max response": "45.1% (active)"},
      {"smiles": "Cn1c(=O)c([N+](=O)[O-])c(Oc2ccccc2)c2ccccc21", "max response": "-2.35%"},
      {"smiles": "O=C(O)c1ccc(NC(=O)C2CCCCC2)cc1", "max response": "-1.35%"},
      {"smiles": "Cc1cc(NC(=O)c2cc(-c3cccs3)on2)nn1Cc1ccc(Cl)cc1", "max response": "9.8%"},
      {"smiles": "O=C(NCCCc1ccccc1)C(=O)c1c[nH]c2ccccc12", "max response": "14.7% (active)"},
      {"smiles": "COCCNC(=S)N/N=C/c1c(C)[nH]c2ccccc12", "max response": "8.43%"},
      {"smiles": "CCc1ccc(OC(C)C(=O)Nc2ccc(S(=O)(=O)Nc3cc(C)on3)cc2)cc1", "note": "(stereo not drawn)", "max response": "-1.86%"},
      {"smiles": "O=C(COc1ccccc1)NCCc1nc2ccccc2[nH]1", "max response": "-4.17%"},
      {"smiles": "COc1cccc(OC)c1C(=O)Nc1c(C(=O)N2CCN(c3ccccn3)CC2)oc2ccccc12", "max response": "-0.82%"},
      {"smiles": "COc1ccccc1NC(=O)CCC(=O)OC(C)C(=O)c1ccccc1", "note": "(stereo not drawn)", "max response": "-2.18%"},
      {"smiles": "Cc1cccc(-c2noc(CCC(=O)NC3CCCC3)n2)c1", "max response": "2.28%"},
      {"smiles": "Cc1occc1C(=O)Nc1cccc(Cn2cccn2)c1", "max response": "10.7%"},
      {"smiles": "CC(C)C(C)NC(=O)COc1nc2ccccc2nc1N(C)C1CCCCC1", "note": "(stereo not drawn)", "max response": "-4.63%"},
      {"smiles": "COc1ccc2oc(C(=O)NCc3ccco3)c(C)c2c1", "max response": "31.4% (active)"},
      {"smiles": "COC(C(=O)Nc1ccc(C(C)=O)cc1)c1ccccc1", "note": "(stereo not drawn)", "max response": "-2.94%"},
      {"smiles": "CN(CC(=O)Nc1ccccc1C(F)(F)F)C(=O)Cc1ccccc1F", "max response": "-1.32%"},
      {"smiles": "COc1ccc(-n2cnnc2SCC(=O)Nc2cccc(S(N)(=O)=O)c2)cc1", "max response": "-5.17%"},
      {"smiles": "Cc1ccc(Cl)cc1N1CCN(C(=O)c2cccc3c(=O)c(C)c(-c4ccccc4)oc23)CC1", "max response": "3.64%"},
      {"smiles": "Cc1cc(C)cc(NC(=O)NCc2ccccn2)c1", "max response": "-2.88%"},
      {"smiles": "COc1ccc(C(=O)OCC(=O)NC(=O)CCSc2ccccc2)cc1", "max response": "3.82%"},
      {"smiles": "COc1ccccc1CCCNC(=O)C1CCC(=O)N(CCN2CCOCC2)C1", "note": "(stereo not drawn)", "max response": "-2.68%"},
      {"smiles": "CCCCCNC(=O)C1c2ccccc2Oc2ccccc21", "max response": "-1.28%"},
      {"smiles": "C=CCn1c(CNC(=O)c2ccco2)nnc1SCC(=O)c1ccc(OC)cc1", "max response": "0.446%"},
      {"smiles": "O=C1C[C@@H](c2ccc3ccccc3c2)N1S(=O)(=O)c1ccccc1[N+](=O)[O-]", "max response": "-1.77%"},
      {"smiles": "O=C(CSc1ccc(-c2ccco2)nn1)NCc1ccc2c(c1)OCO2", "max response": "3.12%"},
      {"smiles": "N#C/C(=C(/O)Cc1cccc2ccccc12)c1nc2ccccc2s1", "max response": "-8.33%"},
      {"smiles": "COc1ccc(C(=O)NC2CCN(C(=O)Nc3ccc(F)cc3)CC2)cc1", "max response": "-4.59%"},
      {"smiles": "O=C(CCCNS(=O)(=O)c1cccc2nsnc12)NCCN1CCN(c2ccccc2F)CC1", "max response": "-4.37%"},
      {"smiles": "O=C1CCC(C(=O)N2CCC(O)(c3ccccc3)CC2)CN1CCc1ccccc1", "note": "(stereo not drawn)", "max response": "-0.943%"},
      {"smiles": "COc1ccccc1-c1sc2ccccc2c1-c1ccc(C(C)=O)cc1", "max response": "25.3% (active)"},
      {"smiles": "COc1ccc(N(CC(=O)NC2CCCCC2)S(=O)(=O)c2c(C)[nH]c(=O)[nH]c2=O)cc1", "max response": "-1.68%"},
      {"smiles": "O=C(Nc1ccc(-c2nnc(-c3ccccc3)o2)cc1)C1CCCO1", "note": "(stereo not drawn)", "max response": "39.1% (active)"},
      {"smiles": "COCC1CCN(C(=O)CCc2nnc(C3(c4ccc(Cl)cc4)CCC3)o2)C1", "note": "(stereo not drawn)", "max response": "44% (active)"},
      {"smiles": "Cc1nn(CC(=O)NCC2CCCO2)c(=O)c2cc3ccccc3n12", "note": "(stereo not drawn)", "max response": "3.06%"},
      {"smiles": "Cc1nc2ccc(NC(=O)C(F)(F)F)cc2o1", "max response": "1.37%"},
      {"smiles": "Cc1ccc(-c2c3c(=O)n(C)c(=O)n(C)c3cn2-c2ccccc2O)cc1", "max response": "21.5% (active)"},
      {"smiles": "O=C(Nc1ccccc1)c1ccc2nsnc2c1", "max response": "29.1% (active)"},
      {"smiles": "COc1ccc(NC(=S)NC2CCS(=O)(=O)C2)cc1", "note": "(stereo not drawn)", "max response": "-3.34%"},
      {"smiles": "COc1ccc(C(=O)Nc2ccc(C(=O)NCC3CCCO3)cc2)c(OC)c1OC", "note": "(stereo not drawn)", "max response": "-0.955%"},
      {"smiles": "Cc1coc2c(O)cc3c(c12)OC1(N2CCCCC2)C(=O)NCCCC31", "note": "(stereo not drawn)", "max response": "-0.492%"},
      {"smiles": "CC(C)(C)SCCSC1=CC(=O)CC(c2ccccc2)C1", "note": "(stereo not drawn)", "max response": "48.7% (active)"},
      {"smiles": "CC(C)n1cnc2c(Nc3cccc(Cl)c3)nc(N(CCO)CCCO)nc21", "max response": "-7.35%"},
      {"smiles": "O=C(c1ccco1)N1CCN(C(=O)C2c3ccccc3Oc3ccccc32)CC1", "max response": "12.3% (active)"},
      {"smiles": "COCc1cc(C)nc(SCC(=O)Nc2cccc(C)c2)c1C#N", "max response": "5.77%"},
      {"smiles": "COCCCNc1nc2ccccc2nc1NS(=O)(=O)c1ccc(F)cc1", "max response": "-1.37%"},
      {"smiles": "COc1cc(CN(C)Cc2nc3cc(C(F)(F)F)ccc3c(=O)[nH]2)ccc1OC(F)F", "max response": "1.37%"},
      {"smiles": "CCOC(=O)NN1C(=O)c2ccccc2NC1c1cccc(O)c1", "note": "(stereo not drawn)", "max response": "7.43%"},
      {"smiles": "COc1ccc(Nc2nc(-c3ccccc3)cs2)cc1", "max response": "46.6% (active)"},
      {"smiles": "CN(C)c1ccc(CNC(=O)CN2C(=O)COc3ccc(S(=O)(=O)N4CCCC4)cc32)cc1", "max response": "9.54%"},
      {"smiles": "Cc1cc(C)cc(NS(=O)(=O)c2ccc(F)cc2)c1", "max response": "-2.02%"},
      {"smiles": "O=C(OCC(=O)N1CCCC1)c1ccco1", "max response": "10.1%"},
      {"smiles": "Nc1nonc1-n1nnc(C(=O)N/N=C/c2cc(Br)ccc2O)c1CSC1=NCCS1", "max response": "-2.34%"}
    ]}
  ]
}
